Test [1] is described as follows: sensitizers of A549 cells to miR-34 induction, primary screen, imaging, A549 dox-inducible miR-34, nuclei and caspase counts (AID 1347080). To be noted: A549 miR-34 inducible, Hoechst nuclei count, 48 h.
Test [2] can be described thus: survival rescue of mitochondrial mutant cells in low glucose, primary screen, MELAS cybrids, Rieske KO mouse fibroblasts, CellTiter-Glo (AID 1508586;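 active = mean z-score across replicates of 1.96 or higher in either the MELAS or the Rieske mutant cell line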;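 also: z relative to plate mean and SD of compound and empty wells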). (Cellular ATP, detected with luciferase, serves as a proxy for viable cell number.)
Test [3] concerns the target NAD(+) hydrolase SARM1 (Homo sapiens) (UniProt Q6SZW1). Description: SARM1 TIR NADase inhibitors, cell lysate, NAD-Glo luminescence (AID 1508614;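 active = compound whose remaining NAD level is above about 45 nM, limit read from the data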;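 also: higher remaining NAD means stronger inhibition of SARM1 NADase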). Particulars: SAM-TIR HEK293T lysate NADase, at 1 µM, stronger effect = higher value.
Test [4] deals with Mitogen-activated protein kinase 7 (Homo sapiens) (UniProt Q13164). Nature of the test: ERK5 transactivation activators in reporter cells, primary screen, cell-based, HTS (AID 1508626;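 active = luciferase signal above three times the same-plate solvent-only control wells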;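 also: luciferase driven by Gal4-ERK5 fusion binding five Gal4 sites before minimal TATA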). Particulars: HeLa Gal4-ERK5 transactivation, 18 h, at 5 µM, stronger effect = higher value.
Sequence of Mitogen-activated protein kinase 7 (Homo sapiens) (Q13164 whole entry, looked up, the tested form may be a part): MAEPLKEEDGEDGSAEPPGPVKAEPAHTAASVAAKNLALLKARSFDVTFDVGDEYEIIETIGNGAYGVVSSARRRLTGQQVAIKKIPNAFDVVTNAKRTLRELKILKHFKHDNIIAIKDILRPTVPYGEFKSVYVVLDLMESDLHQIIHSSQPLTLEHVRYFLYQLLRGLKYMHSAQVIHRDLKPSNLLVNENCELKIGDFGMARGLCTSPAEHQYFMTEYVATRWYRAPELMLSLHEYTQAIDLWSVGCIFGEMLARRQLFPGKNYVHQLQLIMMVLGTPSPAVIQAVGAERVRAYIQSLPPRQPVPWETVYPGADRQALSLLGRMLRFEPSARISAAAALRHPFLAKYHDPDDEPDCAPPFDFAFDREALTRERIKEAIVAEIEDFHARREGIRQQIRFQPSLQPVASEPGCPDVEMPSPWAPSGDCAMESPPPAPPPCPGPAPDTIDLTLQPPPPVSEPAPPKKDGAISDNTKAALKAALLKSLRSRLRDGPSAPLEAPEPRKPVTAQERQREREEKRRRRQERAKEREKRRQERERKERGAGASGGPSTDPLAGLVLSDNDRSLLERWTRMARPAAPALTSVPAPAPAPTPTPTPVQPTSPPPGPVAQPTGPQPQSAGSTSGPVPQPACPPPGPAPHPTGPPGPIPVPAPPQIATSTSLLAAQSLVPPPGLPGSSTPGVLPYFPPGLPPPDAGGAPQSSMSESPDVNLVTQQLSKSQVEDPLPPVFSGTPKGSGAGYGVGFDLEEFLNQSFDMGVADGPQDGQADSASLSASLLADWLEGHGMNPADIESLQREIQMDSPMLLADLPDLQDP
The mark [5] stands for this setting: stronger effect = lower value, cell number ratio, induced over uninduced.
Setting [6] is: measured here: relative caspase fold change +Dox/-Dox.
[7] abbreviates: measured here: total cells with miR-34 induction, stronger effect = lower value.
The mark [8] stands for this setting: measured here: total cells without miR-34 induction.
Setting [9] is: MELAS cybrid survival, CellTiter-Glo 48 h, stronger effect = higher value.
Setting [10] is: Rieske KO mouse fibroblast survival, CellTiter-Glo 72 h.

Each structure is given as a SMILES string. Where “and” joins values, the source holds several entries; their conditions need not be identical. Equal entries are not always repeated. Calls of active or inactive are those of the source.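 The calls were made as follows, unless noted: active = compounds whose cell count with miR-34 switched on is under 0.7 times the count with it off; inactive = the rest.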

Sequence of NAD(+) hydrolase SARM1 (Homo sapiens) (Q6SZW1 whole entry, looked up, the tested form may be a part): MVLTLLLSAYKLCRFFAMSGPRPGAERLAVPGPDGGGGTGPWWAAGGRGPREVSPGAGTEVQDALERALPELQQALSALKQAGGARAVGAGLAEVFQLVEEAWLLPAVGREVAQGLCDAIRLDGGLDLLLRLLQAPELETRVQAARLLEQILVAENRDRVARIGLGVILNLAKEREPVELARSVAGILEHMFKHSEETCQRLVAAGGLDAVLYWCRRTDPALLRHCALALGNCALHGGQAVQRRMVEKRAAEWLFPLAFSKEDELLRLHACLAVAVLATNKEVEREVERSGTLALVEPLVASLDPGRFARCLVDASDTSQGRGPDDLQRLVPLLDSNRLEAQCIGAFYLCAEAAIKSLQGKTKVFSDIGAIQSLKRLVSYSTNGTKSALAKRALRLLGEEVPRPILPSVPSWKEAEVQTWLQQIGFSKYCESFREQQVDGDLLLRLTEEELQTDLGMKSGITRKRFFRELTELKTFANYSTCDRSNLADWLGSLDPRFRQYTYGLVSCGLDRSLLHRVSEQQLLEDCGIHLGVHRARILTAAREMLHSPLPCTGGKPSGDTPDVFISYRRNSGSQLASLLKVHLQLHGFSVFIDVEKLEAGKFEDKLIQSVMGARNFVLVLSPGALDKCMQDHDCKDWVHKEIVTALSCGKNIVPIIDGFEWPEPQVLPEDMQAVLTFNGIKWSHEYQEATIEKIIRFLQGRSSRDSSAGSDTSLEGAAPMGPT

Regarding `CCN(CC)CCOC(=O)C(c1ccccc1)C1CCCCC1` (stereo unspecified), the fold change in test [1] (setting [5]) was 0.896 (inactive); in test [1] (setting [6]) it was 1.16. The cell count was 8670 in test [1] (setting [7]) and 9680 in test [1] (setting [8]). In addition, the results for the z-score in test [2] (setting [9]) and in test [2] (setting [10]) were -2.21 (inactive) and 0.0498, respectively. The remaining NAD in test [3] is 10 nM (inactive). Besides, the luciferase signal in test [4] is 52 AU (inactive).
With `CCN(CC)CCNC(=O)c1cc(Br)c(N)cc1OC`, the results for the fold change in test [1] (setting [5]) and in test [1] (setting [6]) were 0.86 (inactive) and 1.23, respectively. Besides, the values for the cell count in test [1] (setting [7]) and in test [1] (setting [8]) were 8310 and 9660, respectively. Also, the z-score in test [2] (setting [9]) is -0.546 (inactive); in test [2] (setting [10]), 0.146. For the same molecule, in test [3], the remaining NAD was 10 nM (inactive). Moreover, the luciferase signal in test [4] was 60 AU (inactive).
As to `CCOC(=O)OC(C)OC(=O)[C@@H]1N2C(=O)[C@@H](NC(=O)[C@H](N)c3ccccc3)[C@H]2SC1(C)C` (stereo partly specified), the fold change in test [1] (setting [5]) was 0.838 (inactive); in test [1] (setting [6]), 1.63. The cell count in test [1] (setting [7]) came to 8230; in test [1] (setting [8]), 9820. Besides, the z-score in test [2] (setting [9]) was 0.0142 (inactive); in test [2] (setting [10]) it was -0.106. Also, the remaining NAD in test [3] was 10 nM (inactive). Also, the luciferase signal in test [4] is 76 AU (inactive).
Consider `CCCCC(CC)CN=C(N)NC(N)=NCCCCCCN=C(N)NC(N)=NCC(CC)CCCC` (stereo unspecified), for which the fold change in test [1] (setting [5]) was 0.778 (inactive); in test [1] (setting [6]), 1.43. In addition, the cell count in test [1] (setting [7]) turned out to be 389; in test [1] (setting [8]), 500. The figures for the z-score in test [2] (setting [9]) and in test [2] (setting [10]) were -2.81 and 8.3, respectively. In test [3], the remaining NAD is 10 nM (inactive). Also, the luciferase signal in test [4] was 88 AU (inactive).
Consider `O=C(O)c1ccccc1OP(=O)(O)O`, for which the fold change in test [1] (setting [5]) was 0.878 (inactive); in test [1] (setting [6]), 1.05. Also, the values for the cell count in test [1] (setting [7]) and in test [1] (setting [8]) were 9100 and 10400, respectively. The z-score in test [2] (setting [9]) is 0.629 (inactive); in test [2] (setting [10]), -0.238. Besides, the remaining NAD in test [3] is 10 nM (inactive). Moreover, in test [4], the luciferase signal is 60 AU (inactive).
Consider `CC1(C)O[C@@H]2C[C@H]3[C@@H]4C[C@H](F)C5=CC(=O)CC[C@]5(C)[C@H]4[C@@H](O)C[C@]3(C)[C@]2(C(=O)CO)O1`, for which the results for the fold change in test [1] (setting [5]) and in test [1] (setting [6]) were 0.775 (inactive) and 0.796, respectively. Also, the cell count in test [1] (setting [7]) worked out at 4730; in test [1] (setting [8]), 6100. The z-score in test [2] (setting [9]) was -0.21 (inactive); in test [2] (setting [10]), 0.615. The remaining NAD in test [3] was 10 nM (inactive). Also, in test [4], the luciferase signal was 228 AU (inactive).
Consider `CCCCC1C(=O)N(c2ccccc2)N(c2ccc(O)cc2)C1=O` (stereo unspecified), for which the fold change in test [1] (setting [5]) is 0.952 (inactive) and 0.848 (inactive); in test [1] (setting [6]), 0.53 and 1.48. The cell count in test [1] (setting [7]) is 8300 and 10300; in test [1] (setting [8]), 8720 and 12100. Moreover, the z-score is -1.46 (inactive) in test [2] (setting [9]) and -1.25 in test [2] (setting [10]). The remaining NAD in test [3] was 10 nM (inactive). Further, in test [4], the luciferase signal was 144 AU (inactive).
With `Cc1ccccc1OCC(O)CO` (stereo unspecified), the fold change is 0.91 (inactive) and 0.921 (inactive) in test [1] (setting [5]); 0.936 and 3.64 in test [1] (setting [6]). Besides, the cell count in test [1] (setting [7]) was 8610 and 11300; in test [1] (setting [8]), 9470 and 12300. The z-score in test [2] (setting [9]) was -0.331 (inactive); in test [2] (setting [10]), -0.218. In addition, the remaining NAD in test [3] was 10 nM (inactive). In test [4], the luciferase signal was 44 AU (inactive).
Turning to `CN1CCOC(c2ccccc2)c2ccccc2C1` (stereo unspecified), the fold change was 0.979 (inactive) and 0.925 (inactive) in test [1] (setting [5]); 1.1 and 3.08 in test [1] (setting [6]). The cell count is 8830 and 11200 in test [1] (setting [7]); 9020 and 12100 in test [1] (setting [8]). Further, the z-score in test [2] (setting [9]) is 0.332 (inactive); in test [2] (setting [10]) it was 0.617. Further, the remaining NAD in test [3] is 10 nM (inactive). In test [4], the luciferase signal is 120 AU (inactive).
On to `CC(N)CCCC(C)(C)O` (stereo unspecified), for which the results for the fold change in test [1] (setting [5]) and in test [1] (setting [6]) were 0.926 (inactive) and 1.29, respectively. Further, the values for the cell count in test [1] (setting [7]) and in test [1] (setting [8]) were 8630 and 9320, respectively. Moreover, the values for the z-score in test [2] (setting [9]) and in test [2] (setting [10]) were 0.045 (inactive) and 0.396, respectively. In addition, the remaining NAD in test [3] was 10 nM (inactive). For the same molecule, the luciferase signal in test [4] is 160 AU (inactive).
For `O=c1ccc2ccccc2o1`, the fold change in test [1] (setting [5]) is 0.91 (inactive) and 0.88 (inactive); in test [1] (setting [6]), 0.575 and 1.07. For the same molecule, the cell count in test [1] (setting [7]) was 7780 and 10900; in test [1] (setting [8]), 8550 and 12300. For the same molecule, the figures for the z-score in test [2] (setting [9]) and in test [2] (setting [10]) were -0.266 (inactive) and -0.22, respectively. Also, the remaining NAD in test [3] is 10 nM (inactive). For the same molecule, the luciferase signal in test [4] was 48 AU (inactive).
`O=C1c2c(O)cccc2Cc2cccc(O)c21`: the fold change in test [1] (setting [5]) was 0.891 (inactive); in test [1] (setting [6]), 1.8. Besides, the cell count in test [1] (setting [7]) is 11600; in test [1] (setting [8]), 13000. For the same molecule, the figures for the z-score in test [2] (setting [9]) and in test [2] (setting [10]) were 0.308 (inactive) and 0.465, respectively. Moreover, the remaining NAD in test [3] is 10 nM (inactive). Also, the luciferase signal in test [4] is 180 AU (inactive).
As for `Nc1ncnc2nc[nH]c12`, the fold change was 0.911 (inactive) and 0.881 (inactive) in test [1] (setting [5]); 0.822 and 4.73 in test [1] (setting [6]). Also, the cell count in test [1] (setting [7]) is 8220 and 12600; in test [1] (setting [8]), 9020 and 14300. For the same molecule, the z-score in test [2] (setting [9]) is -0.543 (inactive); in test [2] (setting [10]) it was -0.641. The remaining NAD in test [3] was 10 nM (inactive). For the same molecule, the luciferase signal in test [4] was 72 AU (inactive).
Regarding `CC1=C(C(=O)O)N2C(=O)[C@@H](NC(=O)[C@H](N)c3ccc(O)cc3)[C@H]2SC1`, the fold change in test [1] (setting [5]) was 0.85 (inactive); in test [1] (setting [6]) it was 1.87. The cell count in test [1] (setting [7]) was 8500; in test [1] (setting [8]), 10000. The z-score in test [2] (setting [9]) is 0.444 (inactive); in test [2] (setting [10]) it was 0.13. Besides, the remaining NAD in test [3] was 10 nM (inactive). The luciferase signal in test [4] was 108 AU (inactive).
Consider `CCCCN(CCCC)CCCOC(=O)c1ccc(N)cc1`, for which the fold change was 0.866 (inactive) and 0.888 (inactive) in test [1] (setting [5]); 2.02 and 4.13 in test [1] (setting [6]). Besides, the cell count in test [1] (setting [7]) is 8920 and 11400; in test [1] (setting [8]), 10300 and 12800. Also, the figures for the z-score in test [2] (setting [9]) and in test [2] (setting [10]) were 0.278 (inactive) and -0.637, respectively. For the same molecule, the remaining NAD in test [3] was 10 nM (inactive). Moreover, the luciferase signal in test [4] is 120 AU (inactive).
In the case of `CC(NCCC(c1ccccc1)c1ccccc1)c1ccccc1` (stereo unspecified), the fold change in test [1] (setting [5]) was 0.975 (inactive); in test [1] (setting [6]), 1.46. Besides, the cell count in test [1] (setting [7]) came to 2830; in test [1] (setting [8]) it was 2900. Besides, the z-score in test [2] (setting [9]) is -0.775 (inactive); in test [2] (setting [10]), -0.331. In addition, the remaining NAD in test [3] was 10 nM (inactive). Further, the luciferase signal in test [4] was 36 AU (inactive).
On to `O=C(O)c1ccccc1O`, for which the fold change is 0.935 (inactive) and 0.936 (inactive) in test [1] (setting [5]); 0.622 and 2.5 in test [1] (setting [6]). The cell count in test [1] (setting [7]) was 8100 and 11600; in test [1] (setting [8]), 8660 and 12400. The z-score was -0.0591 (inactive) in test [2] (setting [9]) and -0.159 in test [2] (setting [10]). The remaining NAD in test [3] is 10 nM (inactive). Moreover, the luciferase signal in test [4] is 24 AU (inactive).
